The results in this text go back to ChEMBL document CHEMBL4513216, “Probing the Open Global Health Chemical Diversity Library for Multistage-Active Starting Points for Next-Generation Antimalarials” (ACS Infect Dis, 2020).

Screen size: about 68,000 compounds; about 2,700 (4%) showed an effect of 50% or more. The entries come from a sample that favours strong results as a whole.

For this assay, the system named is Plasmodium berghei. The experiment in a line: Screen against P. berghei liver stage (PbLuc), transformed with Luciferase, at 2uM. The class given is functional, HepG2. The note with it: tested at 2 uM.

With `Cc1cccc(-c2nc(C)nn2CC(=O)NC2CCCC2)c1`, the INHIBITION amounted to 25.74%.

For `Cn1cncc1CN1CCC2(CC1)COCCN(S(C)(=O)=O)C2`, the INHIBITION worked out at -38.72%.

For `Cc1cc(C(=O)NCc2cnn(C)c2C)nc(N2CCCCCC2)n1`, the INHIBITION was -5.59%. Regarding `COCC(c1cccc(C(F)(F)F)c1)N(C)C(=O)c1ccccn1` (stereo not drawn), the INHIBITION was -9.61%.

With `CCc1cc(NC(=O)C2CCCN(C(=O)NCC(C)C)C2)[nH]n1` (stereo not drawn), the INHIBITION is recorded as 6.62%. The same measure for `O=C1OCCN1CCNC(=O)C1(N2CCCCC2)Cc2ccccc2C1`: 51.96%; for `Cn1ccnc1-c1nc(NC2CCCC2)ncc1-c1cccc(F)c1`: 14.3%; for `CCCS(=O)(=O)N1CCCC1c1cccc(N(C)C)c1` (stereo not drawn): -46.3%. The result for `CN1CC2(CCN(C(=O)CCc3nc4cccnc4n3C)C2)OC1=O` (stereo not drawn) reads -31.03%; that for `CCCn1cc(C(=O)NC(C)c2c(C)nn(CC)c2C)c(C)n1` (stereo not drawn), 51.19%; that for `Cc1cc(C(=O)NCc2c(C)nn(C)c2C)nc(N2CCCC2)n1`, -70.38%.

As to `CC(C)(C)CC(=O)N1CC[C@@H]2[C@H](CC1)N(S(C)(=O)=O)CCS2(=O)=O`, the INHIBITION came to -16.93%.

On to `CCC(O)CN1CCN(C(=O)c2cccc3c2OCC(=O)N3)CC1` (stereo not drawn), for which the INHIBITION is -29.24%. The result for `CCC(C)NC(=O)NCCCn1nc2ccccn2c1=O` (stereo not drawn) reads 55.7%. The result for `Cc1cc(NC(=O)CN2CCCC2c2noc(C(C)C)n2)no1` (stereo not drawn) reads 21.12%; that for `Cc1ccsc1CNC(=O)CC1CN(C(=O)OC(C)(C)C)C1`, 55.36%; that for `CN(CCc1ccccc1)Cc1c(C2CCNCC2)[nH]c2ncccc12`, 2.56%.

With `CN(C)S(=O)(=O)N1CC[C@]2(O)CCN(c3ncccn3)C[C@@H]2C1`, the INHIBITION is on record as 13.51%. As to `O=C(NCCCO)C1(N2CCCCC2)Cc2ccccc2C1`, the INHIBITION is recorded as -118.83%. `Cc1cnn(CC(C)NCc2ccccc2OCc2cccnc2)c1` (stereo not drawn): the INHIBITION is 50.05%. The result for `CCN(CC1CN(CC2CCC2)CCO1)c1cccnn1` (stereo not drawn) reads 47.61%; that for `O=C(c1n[nH]c2c1CN(C1CCOCC1)CC2)N1CCCC1`, 30.95%. The result for `Cc1ccnc(OC[C@]23COC[C@H]2CN(C(=O)Cc2ccsc2)C3)n1` reads 11.1%; that for `CCN(CC1CCCO1)C(=O)Nc1cc(OC)c(OC)cc1C` (stereo not drawn), -19.76%; that for `Cc1cc(NC(=O)NCC(O)c2ccc(F)cc2)n(C)n1` (stereo not drawn), 50.75%.

With `CN(C)CC1(O)CCCN(C(=O)c2ccccc2-n2cccn2)C1` (stereo not drawn), the INHIBITION is given as -6.64%. The result for `c1ncn(Cc2nnc(C3CCN(C4CCOCC4)CC3)n2C2CC2)n1` reads -33.43%.

On to `CN1C(=O)CCC12CCC(NC(=O)NCc1cccnc1)CC2` (stereo not drawn), for which the INHIBITION turned out to be -14.64%. For `Cc1nnc(N2CC[C@H]3C[C@H](C(=O)N(C)C)O[C@@H]3C2)s1`, the INHIBITION worked out at 4.42%. The result for `CCn1nc(C)c(CNCCn2cc(C)cn2)c1C` reads -0.98%. The same measure for `CN(C)c1ncc(-c2cc(C(=O)NCCO)n(CC3CC3)c2)cn1`: 23.53%; for `Cc1nc(CN2CCCC(N(C)c3ccc(C#N)cn3)C2)no1` (stereo not drawn): -14.71%.

Regarding `O=C(Nc1cc(F)ccc1OCC1CCCO1)N1CCCC1` (stereo not drawn), the INHIBITION amounted to -5.1%. The same measure for `c1cnc2nc(N3CCCC3c3nnc4n3CCCCC4)ccc2n1` (stereo not drawn): 2.06%. The same measure for `CCc1ccccc1OCC(=O)N1CCOCC1c1ncon1` (stereo not drawn): 53.58%.

With `CN(CCc1ccccn1)C(=O)c1cn2c(n1)CNCC2`, the INHIBITION was 25.55%. The same measure for `Cc1ccc(C(=O)N(C)CCOc2ccccc2F)c(=O)[nH]1`: 54.62%; for `O=C(NCc1cnc2n1CCN(CC1CC1)CC2)C1CCC1`: 15.42%; for `CN(C)Cc1cccc(C(=O)N2CCCC(n3cncn3)C2)c1` (stereo not drawn): 21.39%.

Turning to `O=C(CN1CCCC1Cn1cccn1)NC1CCOCC1` (stereo not drawn), the INHIBITION is on record as 4.41%. As for `Cc1nc(CN(C)c2nccc(C(F)(F)F)n2)cs1`, the INHIBITION is given as 60.13%.

On to `COCCNc1nc2c(c(N3CCn4nc(C)cc4C3)n1)CCNCC2`, for which the INHIBITION is recorded as 51.19%. With `Cc1c(C(C)NC(=O)Nc2ccc(F)cc2F)cnn1C` (stereo not drawn), the INHIBITION is -41.11%. For the molecule `O=C(CCc1cc2n(n1)CCCNC2)N1CCSCC1`, the INHIBITION turned out to be -9.98%. The result for `Cc1nc(CNC(=O)Nc2cc(F)ccc2N2CCN(C)CC2)no1` reads 29.53%; that for `O=C(CSc1ccccc1F)NS(=O)(=O)c1ccc2c(c1)OCCO2`, 12.81%. As to `CCCc1nnc(NCc2ccc(OC)c(C#N)c2)o1`, the INHIBITION is reported as 48.21%. The same measure for `O=C1CCCN1Cc1nnc2n1CCN(Cc1ccoc1)CC2`: -11.91%. The result for `CCOC(=O)[C@]12CCCN(Cc3nccs3)C[C@H]1CN(C(C)C)C2` reads 34.47%. The same measure for `CN(C)c1cc(CNC(=O)c2cnccn2)ccn1`: -14.75%; for `O=C(NCCNCc1cccc2c1OCCCO2)C1CCCC1`: 77.72%; for `C1CC(N2Cc3nnn(CC4CC4)c3C(COCC3CC3)C2)C1` (stereo not drawn): 10.71%.

`CCn1ncc(CN2CCc3nc(-c4cccnc4)nc(O)c3C2)c1C`: the INHIBITION is given as 21.14%.
